This is part of a sample that, as a whole, favours compounds with a hit. Of some 83,000 tested, about 20% had one in any assay.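 How to read the values: 0–100, growth inhibition (40 = 60% inhibited); 0, no net growth; -100 to 0, cell death (-40 = 40% of starting cells died; -100 = all dead).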 Unmarked numbers belong to inactive results. The source made the active and inactive calls. Rule for the calls: active = growth percent below 10; inactive = the rest.
Tests used:
Assay in all cases: NCI-60 one-dose screen, 48 h (100 = growth as untreated, 0 = no growth, -100 = all killed)
Settings in all cases: 10 µM unless noted
[1] = tested on: NCI-H23 lung
[2] = tested on: NCI-H226 lung
[3] = tested on: NCI-H322M lung
[4] = tested on: HOP-62 NSCLC
[5] = tested on: NCI-H460 lung
[6] = tested on: HOP-92 NSCLC
[7] = tested on: NCI-H522 lung
[8] = tested on: A549/ATCC NSCLC
[9] = tested on: 786-0 renal
[10] = tested on: COLO 205 colon
[11] = tested on: DU-145 prostate
[12] = tested on: K-562 leukemia
[13] = tested on: MALME-3M melanoma
[14] = tested on: MDA-MB-231 breast
[15] = tested on: RXF 393 renal
[16] = tested on: SF-268 CNS
[17] = tested on: SF-295 CNS
[18] = tested on: SF-539 CNS
[19] = tested on: UACC-257 melanoma
[20] = tested on: M14 melanoma

## Cc1cc(N2CCCC2)nc(N(CCNc2ccnc3cc(Cl)ccc23)Cc2ccco2)n1
[1]
  growth: 9.57% (active)
[2]
  growth: 24.9%
[3]
  growth: 19.7%
[4]
  growth: 43.3%
[5]
  growth: 15.8%
[6]
  growth: -15% (active)
[7]
  growth: 49.9%
[8]
  growth: 48%
[9]
  growth: 4.55% (active)
[10]
  growth: 15.9%
[11]
  growth: 50.3%
[12]
  growth: -1.93% (active)
[13]
  growth: 28.2%
[14]
  growth: 11.7%
[15]
  growth: -0.497% (active)
[16]
  growth: 55.5%
[17]
  growth: 18.8%
[18]
  growth: -10.7% (active)
[19]
  growth: 69.8%
[20]
  growth: -63.2% (active)

## O=C1Nc2ccccc2/C1=C/c1cn(CCCn2c3ccccc3c(=O)c3ccccc32)c2ccccc12
[1]
  growth: 79.2%
[2]
  growth: 81.3%
[3]
  growth: 86.8%
[4]
  growth: 80.3%
[5]
  growth: 96.3%
[6]
  growth: 83.4%
[7]
  growth: 77.5%
[8]
  growth: 96.5%
[9]
  growth: 82.9%
[10]
  growth: 88.6%
[11]
  growth: 102%
[12]
  growth: 91.7%
[13]
  growth: 98.7%
[14]
  growth: 67.9%
[15]
  growth: 104%
[16]
  growth: 79.2%
[17]
  growth: 91.5%
[18]
  growth: 86.8%
[19]
  growth: 109%
[20]
  growth: 91.1%

## C[C@H]1OC(=O)/C=C/[C@@H](O)[C@@H](O)CCCCCCCC[C@@H]1O
[1]
  growth: 95.1%
[2]
  growth: 89.3%
[3]
  growth: 96.2%
[4]
  growth: 82.9%
[5]
  growth: 102%
[6]
  growth: 82.8%
[7]
  growth: 79.5%
[8]
  growth: 73.6%
[9]
  growth: 97.5%
[10]
  growth: 95.1%
[11]
  growth: 107%
[12]
  growth: 91.6%
[13]
  growth: 98.1%
[14]
  growth: 109%
[15]
  growth: 107%
[16]
  growth: 102%
[17]
  growth: 98.9%
[18]
  growth: 97.7%
[19]
  growth: 82.5%
[20]
  growth: 96.3%

## CCCCC[C@H]1C/C=C2/C(=O)C(Cl)=C[C@@H]2C/C=C\CCCC(=O)O[C@@H](CCCCC)C/C=C2/C(=O)C(Cl)=C[C@@H]2C/C=C\CCCC(=O)O1
[1]
  growth: -24.7% (active)
[2]
  growth: -34.3% (active)
[3]
  growth: -31.2% (active)
[4]
  growth: -52.8% (active)
[5]
  growth: -27.2% (active)
[6]
  growth: -63.4% (active)
[7]
  growth: -67.3% (active)
[8]
  growth: -51.4% (active)
[9]
  growth: -66.9% (active)
[10]
  growth: -76.4% (active)
[11]
  growth: -31.4% (active)
[12]
  growth: 0.851% (active)
[13]
  growth: -14.1% (active)
[14]
  growth: -29.9% (active)
[15]
  growth: -87.5% (active)
[16]
  growth: 1.58% (active)
[17]
  growth: -27.3% (active)
[18]
  growth: -11.3% (active)
[19]
  growth: -63.5% (active)
[20]
  growth: -61.5% (active)

## C=C(C)[C@@H]1CC[C@]2(C)CC[C@]3(C)[C@H](CC[C@@H]4[C@@]5(C)CCCNC(C)(C)[C@@H]5CC[C@]43C)[C@@H]12
[1]
  growth: 94.1%
[2]
  growth: 96.5%
[3]
  growth: 99.5%
[4]
  growth: 101%
[5]
  growth: 48.4%
[6]
  growth: 76.6%
[7]
  growth: 106%
[8]
  growth: 51.3%
[9]
  growth: 102%
[10]
  growth: 8.77% (active)
[11]
  growth: 75.6%
[12]
  growth: 4.15% (active)
[13]
  growth: 88.9%
[14]
  growth: 96.7%
[15]
  growth: 88.4%
[16]
  growth: 104%
[17]
  growth: 106%
[18]
  growth: 98.2%
[19]
  growth: 107%
[20]
  growth: 79.6%

## N#CC1=C(N)Oc2c(c(N)nn2-c2ccccc2)C1c1ccc(Cl)cc1 (stereo not given)
[1]
  growth: 93.4%
[2]
  growth: 87.2%
[3]
  growth: 101%
[4]
  growth: 89.8%
[5]
  growth: 103%
[6]
  growth: 92.7%
[7]
  growth: 87.6%
[8]
  growth: 100%
[9]
  growth: 98.8%
[10]
  growth: 106%
[11]
  growth: 99.6%
[12]
  growth: 106%
[13]
  growth: 106%
[14]
  growth: 87.5%
[15]
  growth: 93.8%
[16]
  growth: 94.1%
[17]
  growth: 96.6%
[18]
  growth: 98.4%
[19]
  growth: 105%
[20]
  growth: 103%

## COc1ccc(NC(=O)c2ccc3c(c2)nc(-c2cc4ccccc4[nH]c2=O)n3-c2cc(C(C)(C)C)[nH]n2)cc1
[1]
  growth: 90.4%
[2]
  growth: 99%
[3]
  growth: 91.7%
[4]
  growth: 98.7%
[5]
  growth: 97.4%
[6]
  growth: 90.8%
[7]
  growth: 72.8%
[8]
  growth: 93.7%
[9]
  growth: 92.4%
[10]
  growth: 96.4%
[11]
  growth: 103%
[12]
  growth: 82.4%
[13]
  growth: 101%
[14]
  growth: 98.2%
[15]
  growth: 77.3%
[16]
  growth: 79.3%
[17]
  growth: 89.9%
[18]
  growth: 94.9%
[19]
  growth: 97.7%
[20]
  growth: 96.1%

## C=C(C)[C@@H]1CC[C@]2(C=NCCCNCCCCNCCCN)CC[C@]3(C)[C@H](CC[C@@H]4[C@@]5(C)CCCNC(C)(C)[C@@H]5CC[C@]43C)[C@@H]12
[1]
  growth: 82.5%
[2]
  growth: 80.1%
[3]
  growth: 100%
[4]
  growth: 92.9%
[5]
  growth: 91.7%
[6]
  growth: 92.4%
[7]
  growth: 99.6%
[8]
  growth: 88.8%
[9]
  growth: 107%
[10]
  growth: 79.1%
[11]
  growth: 101%
[12]
  growth: 20.1%
[13]
  growth: 103%
[14]
  growth: 104%
[15]
  growth: 110%
[16]
  growth: 102%
[17]
  growth: 91.2%
[18]
  growth: 95.3%
[19]
  growth: 107%
[20]
  growth: 98.5%

## COc1ccc(-c2cc(-c3cccs3)n(N=O)c(=O)c2C#N)cc1
[1]
  growth: 89.1%
[2]
  growth: 99.8%
[3]
  growth: 106%
[4]
  growth: 93.8%
[5]
  growth: 102%
[6]
  growth: 63.8%
[7]
  growth: 93%
[8]
  growth: 100%
[9]
  growth: 93.5%
[10]
  growth: 119%
[11]
  growth: 119%
[12]
  growth: 34.3%
[13]
  growth: 127%
[14]
  growth: 100%
[15]
  growth: 96.3%
[16]
  growth: 110%
[17]
  growth: 102%
[18]
  growth: 96.5%
[19]
  growth: 101%
[20]
  growth: 116%

## COc1ccc2c(c1)c(-c1nc(-c3c[nH]c4ncccc34)cs1)cn2CCCN1CCCCC1
[1]
  growth: 73.1%
[2]
  growth: 70.8%
[3]
  growth: 56.4%
[4]
  growth: 37.4%
[5]
  growth: 5.78% (active)
[6]
  growth: 24.9%
[7]
  growth: 67.6%
[8]
  growth: 41.3%
[9]
  growth: -75.1% (active)
[10]
  growth: -74.9% (active)
[11]
  growth: 46.1%
[12]
  growth: -58.8% (active)
[13]
  growth: -70.9% (active)
[14]
  growth: 29.3%
[15]
  growth: 35.9%
[16]
  growth: 52.7%
[17]
  growth: 68.2%
[18]
  growth: -63.6% (active)
[19]
  growth: 71.8%
[20]
  growth: -84.1% (active)

## O=[N+]([O-])c1cc(S(=O)(=O)c2ccc(F)c([N+](=O)[O-])c2)ccc1F
[1]
  growth: 103%
[2]
  growth: 109%
[3]
  growth: 110%
[4]
  growth: 121%
[5]
  growth: 99.3%
[6]
  growth: 88.6%
[7]
  growth: 89%
[8]
  growth: 102%
[9]
  growth: 100%
[10]
  growth: 83%
[11]
  growth: 98.1%
[12]
  growth: 40.4%
[13]
  growth: 132%
[14]
  growth: 103%
[15]
  growth: 82.9%
[16]
  growth: 108%
[17]
  growth: 111%
[18]
  growth: 109%
[19]
  growth: 75.4%
[20]
  growth: 81.7%

## C=C(C)[C@@H]1CC[C@]2(C(=O)O)CC[C@]3(C)[C@H](CC[C@@H]4[C@@]5(C)C/C(=C/c6cccc(I)c6)C(=O)C(C)(C)[C@@H]5CC[C@]43C)[C@@H]12
[1]
  growth: 20.3%
[2]
  growth: 31.5%
[3]
  growth: 37.2%
[4]
  growth: 21.8%
[5]
  growth: 11.8%
[6]
  growth: 16%
[7]
  growth: 10%
[8]
  growth: 17.2%
[9]
  growth: 25%
[10]
  growth: 28%
[11]
  growth: 28.7%
[12]
  growth: 12.5%
[13]
  growth: 53.3%
[14]
  growth: 56%
[15]
  growth: 51.9%
[16]
  growth: 25.5%
[17]
  growth: 26.7%
[18]
  growth: 48.3%
[19]
  growth: 20.7%
[20]
  growth: 30.3%

## C[Si](C)(C)Cc1ccccc1
[1]
  growth: 102%
[2]
  growth: 114%
[3]
  growth: 119%
[4]
  growth: 99.9%
[5]
  growth: 120%
[6]
  growth: 110%
[7]
  growth: 139%
[8]
  growth: 120%
[9]
  growth: 98%
[10]
  growth: 139%
[11]
  growth: 125%
[12]
  growth: 126%
[13]
  growth: 115%
[14]
  growth: 115%
[15]
  growth: 132%
[16]
  growth: 122%
[17]
  growth: 103%
[18]
  growth: 107%
[19]
  growth: 112%
[20]
  growth: 104%

## Cn1cc(-c2csc(-c3cn(CCCN4CCCCC4)c4ccc(F)cc34)n2)c2cccnc21
[1]
  growth: 89.2%
[2]
  growth: 91.6%
[3]
  growth: 86.8%
[4]
  growth: 99.3%
[5]
  growth: 96.1%
[6]
  growth: 49%
[7]
  growth: 103%
[8]
  growth: 92.2%
[9]
  growth: 40.3%
[10]
  growth: 98.9%
[11]
  growth: 98%
[12]
  growth: 0.833% (active)
[13]
  growth: -43% (active)
[14]
  growth: 64.2%
[15]
  growth: 64.9%
[16]
  growth: 89%
[17]
  growth: 99.9%
[18]
  growth: 83.6%
[19]
  growth: 70.6%
[20]
  growth: -73.4% (active)
